This note sets out measurements from PubChem BioAssay (NCI).

Compounds without any hit were thinned out: in the full panel of roughly 83,000, 20% have a hit.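 In brief: 96-well plates, 48 h treatment, single concentration, percent growth endpoint.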 Unmarked numbers belong to inactive results. Active and inactive are the calls of the source. Rule for the calls: active = growth percent below 10; inactive = the rest.

Among the test systems are RPMI-8226 leukemia; OVCAR-8 ovarian; OVCAR-5 ovarian; OVCAR-4 ovarian; SK-OV-3 ovarian; OVCAR-3 ovarian; HS 578T breast; NCI/ADR-RES ovarian; T-47D breast; BT-549 breast; MDA-MB-435 melanoma; SW-620 colon; MCF7 breast; HCT-116 colon; HCC-2998 colon; KM12 colon; IGROV1 ovarian.
Assay in all cases: NCI-60 one-dose screen, 48 h (100 = growth as untreated, 0 = no growth, -100 = all killed)
Common to all, as to settings: 10 µM unless noted

On to `CCOC(=O)/C=C(/C)Sc1cc(O)c2ccccc2c1O`, for which the growth in the experiment on RPMI-8226 leukemia was 40.7%; in the experiment with OVCAR-8 ovarian, 24.3%; in the experiment on OVCAR-5 ovarian, 93%; in the experiment with OVCAR-4 ovarian, 51.1%; with SK-OV-3 ovarian, 6.27% (active); in the experiment with OVCAR-3 ovarian it was 13.4%. In addition, the growth with HS 578T breast was -28.2% (active); with NCI/ADR-RES ovarian, 21.6%; in the experiment with T-47D breast, 36.8%; with BT-549 breast, -37.1% (active); in the experiment with MDA-MB-435 melanoma, -82.2% (active); with SW-620 colon it was -40.2% (active). For the same compound, the growth in the experiment on MCF7 breast is -75.9% (active); in the experiment with HCT-116 colon it was 122%; in the experiment with HCC-2998 colon, 17.3%; in the experiment with KM12 colon, 3.07% (active).
For `Nc1nonc1-c1nc2ccccc2n1CC(=O)Nc1ccc2c(c1)COC2=O`, the growth with RPMI-8226 leukemia was 99.1%; in the experiment with OVCAR-8 ovarian, 94.3%; with OVCAR-5 ovarian, 94%; in the experiment on OVCAR-4 ovarian it was 93%; in the experiment on SK-OV-3 ovarian, 90.9%; with OVCAR-3 ovarian, 94.2%. Moreover, the growth in the experiment on HS 578T breast is 65.9%; in the experiment on NCI/ADR-RES ovarian, 85.6%; in the experiment with T-47D breast, 85.8%; in the experiment with BT-549 breast it was 81.3%; with MDA-MB-435 melanoma it was 5.9% (active); in the experiment on SW-620 colon it was 59.1%. For the same compound, the results for the growth in the experiment on MCF7 breast, in the experiment on HCT-116 colon and in the experiment on HCC-2998 colon were 73.8%, 74.1% and 92.3%, respectively.
As for `CC(C)c1nc(N(C)S(C)(=O)=O)nc(-c2ccc(F)cc2)c1/C=C/[C@@H](O)C[C@@H](O)CC(=O)O`, the growth with RPMI-8226 leukemia was 113%; with OVCAR-8 ovarian, 90.5%; in the experiment with OVCAR-5 ovarian, 108%; with OVCAR-4 ovarian, 100%; in the experiment with SK-OV-3 ovarian, 104%; in the experiment on IGROV1 ovarian, 105%. The growth in the experiment with OVCAR-3 ovarian was 99.4%; with NCI/ADR-RES ovarian, 104%; in the experiment with T-47D breast, 99.4%; with BT-549 breast it was 103%; with MDA-MB-435 melanoma it was 109%; with SW-620 colon it was 107%. Besides, the growth is 98.2% in the experiment on HCT-116 colon, 97.5% with HCC-2998 colon and 95.8% in the experiment on KM12 colon.
As to `COc1ccc(-c2nnc(COc3ccc(NC(=O)Nc4cc(C(F)(F)F)cc(C(F)(F)F)c4)cc3F)o2)cc1`, the growth in the experiment with RPMI-8226 leukemia is -25.8% (active); with OVCAR-8 ovarian, 11.4%; with OVCAR-5 ovarian it was 29%; in the experiment on OVCAR-4 ovarian, 19.2%; with SK-OV-3 ovarian, 18.4%; in the experiment with IGROV1 ovarian it was 44.4%. Moreover, the growth in the experiment on OVCAR-3 ovarian is 2.67% (active); in the experiment on NCI/ADR-RES ovarian, 10.6%; with T-47D breast, 20.4%; in the experiment with BT-549 breast, 15.5%; in the experiment on MDA-MB-435 melanoma, 7.29% (active); in the experiment on SW-620 colon, 13.6%. Moreover, the growth with MCF7 breast is 1.51% (active); with HCT-116 colon, 2.49% (active); in the experiment with HCC-2998 colon, 11.5%; in the experiment on KM12 colon it was 0.401% (active).
`C=Cc1nn2c(CCC(=O)c3nc4ccccc4[nH]3)nnc2s1`: the growth was 110% with RPMI-8226 leukemia; 108% in the experiment with OVCAR-8 ovarian; 102% with OVCAR-5 ovarian; 110% in the experiment on OVCAR-4 ovarian; 106% in the experiment with SK-OV-3 ovarian; 106% in the experiment on IGROV1 ovarian. Further, the growth with OVCAR-3 ovarian is 107%; with NCI/ADR-RES ovarian, 100%; in the experiment with T-47D breast, 106%; in the experiment with BT-549 breast it was 95.4%; in the experiment with MDA-MB-435 melanoma, 100%; with SW-620 colon, 102%. For the same compound, the growth in the experiment on MCF7 breast was 93.8%; in the experiment with HCT-116 colon, 98.5%; with KM12 colon, 97.7%.
As to `O=C(Nc1ccc(Nc2ccncc2)cc1)c1ccc(Nc2ccnc3ccc([N+](=O)[O-])cc23)cc1[N+](=O)[O-]`, the growth is 77.8% in the experiment on RPMI-8226 leukemia; 44.4% with OVCAR-8 ovarian; 97.4% in the experiment on OVCAR-5 ovarian; 91.1% in the experiment with OVCAR-4 ovarian; 82.8% with SK-OV-3 ovarian; 98.1% in the experiment on OVCAR-3 ovarian. Besides, the growth in the experiment with HS 578T breast was -5.48% (active); in the experiment with NCI/ADR-RES ovarian, 52%; in the experiment on T-47D breast, 62.2%; with BT-549 breast it was 38.8%; with MDA-MB-435 melanoma it was 63.1%; in the experiment on SW-620 colon it was 96.8%. In addition, the growth was 50.8% in the experiment with MCF7 breast, 54.4% in the experiment on HCT-116 colon, 104% with HCC-2998 colon and 2.06% (active) in the experiment with KM12 colon.
As for `COc1ccc(OC)c2c1[nH]c(=O)c1c3ccccc3cn21`, the growth is -21.8% (active) in the experiment on RPMI-8226 leukemia; -80.7% (active) with OVCAR-8 ovarian; -45.1% (active) in the experiment on OVCAR-5 ovarian; -29% (active) in the experiment on OVCAR-4 ovarian; -86% (active) in the experiment with SK-OV-3 ovarian; -60.7% (active) with IGROV1 ovarian. For the same compound, the growth in the experiment with NCI/ADR-RES ovarian was -6.09% (active); in the experiment on T-47D breast it was -48.3% (active); in the experiment with BT-549 breast, -11.6% (active); in the experiment on MDA-MB-435 melanoma, -97.9% (active); in the experiment on SW-620 colon, -59.8% (active); in the experiment with MCF7 breast, -78.5% (active). The growth in the experiment with HCT-116 colon was -71.5% (active); with HCC-2998 colon, -77.4% (active); with KM12 colon it was -52.6% (active).
With `CC(=O)O[C@H]1C(=O)[C@@]2(C)C([C@H](OC(=O)c3ccccc3)[C@]3(O)C[C@H](OC(=O)[C@H](O)[C@@H](NC(=O)c4ccccc4)c4ccccc4)C(C)=C1C3(C)C)[C@]1(OC(C)=O)CO[C@@H]1C[C@@H]2O` (stereo partly drawn), the growth in the experiment with RPMI-8226 leukemia is 3.77% (active); in the experiment with OVCAR-8 ovarian it was 26.6%; in the experiment on OVCAR-5 ovarian it was 27.2%; in the experiment with OVCAR-4 ovarian it was 46.5%; in the experiment with SK-OV-3 ovarian it was 18.1%; in the experiment with IGROV1 ovarian, 42%. In addition, the growth in the experiment with OVCAR-3 ovarian is -9.4% (active); with NCI/ADR-RES ovarian, 43.9%; with T-47D breast it was 47.3%; in the experiment with BT-549 breast, 30.5%; in the experiment on MDA-MB-435 melanoma, -11.5% (active); in the experiment on SW-620 colon it was 43.4%. Also, the growth with HCT-116 colon was 7.81% (active); in the experiment on HCC-2998 colon it was -22.4% (active); with KM12 colon, 9.05% (active).
Turning to `O=C1CCCN1C1CCN(Cc2cc3ccccc3[nH]c2=O)c2ccccc21` (stereo not drawn), the growth was 3.19% (active) in the experiment on RPMI-8226 leukemia; 101% in the experiment on OVCAR-8 ovarian; 91.3% in the experiment on OVCAR-5 ovarian; 82.6% in the experiment on OVCAR-4 ovarian; 93.8% with SK-OV-3 ovarian; 90% in the experiment on IGROV1 ovarian. For the same compound, the growth with OVCAR-3 ovarian is 98.8%; with NCI/ADR-RES ovarian it was 97.4%; in the experiment with T-47D breast it was 60.1%; with BT-549 breast it was 98.2%; with MDA-MB-435 melanoma it was 93.5%; in the experiment with SW-620 colon, 96.3%. Moreover, the growth in the experiment with MCF7 breast is 92.8%; with HCT-116 colon it was 82.6%; in the experiment with KM12 colon, 98.1%.
